Assay [1] is described as follows: Primary qHTS for inhibitors of nuclear receptor binding SET domain protein 2 (NSD2) in an RCH-ACV wild type WT cells (2C) (AID 1645877; further: nearly all actives have a fitted effect of over 70% in size; further: potency means the concentration at half of the fitted maximal effect). (In qHTS, concentration-response curves come from the screen itself.)
The target of assay [2] is Catechol O-methyltransferase (Homo sapiens) (UniProt P21964). Kind of assay: Confirmatory Screen for Target Class Profiling of Small Molecule Inhibitors of Methyltransferases (AID 1745852; calls by dose curve; on activity change, negative = inhibition: on the % scale 0 is the no-effect control and ±100 the full control effect). As to conditions: MTase-Glo luminescence, SAH detection, recombinant enzyme; measured here: COMT max response; stronger effect = lower value.
The target in assay [3] is Guanidinoacetate N-methyltransferase (Homo sapiens) (UniProt Q14353). Described as above. Particulars: MTase-Glo luminescence, SAH detection, recombinant enzyme; at 57.3 µM (top of the series).
Assay [4] concerns the target Nicotinamide N-methyltransferase (Homo sapiens) (UniProt P40261). Described as above. As to conditions: MTase-Glo luminescence, SAH detection, recombinant enzyme; measured here: NNMT max response; stronger effect = lower value.
Assay [5] deals with Phenylethanolamine N-methyltransferase (Homo sapiens) (UniProt P11086). Described as above. Particulars: MTase-Glo luminescence, SAH detection, recombinant enzyme; measured here: PNMT max response; stronger effect = lower value.
Assay [6] has as its target Metallo-beta-lactamase type 2 (Klebsiella pneumoniae) (UniProt C7C422). The assay can be described thus: qHTS to identify inhibitors of the New Delhi Metallo-beta-lactamase (NDM): assay validation screen against the NCATS LOPAC Collection (AID 1794843).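 Further: nitrocefin turnover by NDM-1 measured as 485 nm absorbance at plateau; on the % scale 0 is the no-effect control and ±100 the full control effect.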 The method, boiled down:
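NDM-1 at 2 nM final in 50 mM HEPES pH 7.0 with 1 uM ZnSO4 and 0.01% Tween20 was preincubated with library compounds in DMSO. Nitrocefin (50 uM stock) was then added, and absorbance at 485 nm was read at the kinetic plateau.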

For assay [7], the target named is Phospholipid hydroperoxide glutathione peroxidase GPX4 (Homo sapiens) (UniProt P36969). Kind of assay: Primary qHTS Assay for Inhibitors of Recombinant Selenoprotein Glutathione Peroxidase 4 (GPX4) (AID 1845192). Further: nearly all actives have a fitted effect of over 65% in size. On activity change, negative = inhibition: on the % scale 0 is the no-effect control and ±100 the full control effect. Particulars: outcome: dose series up to 50 µM unless noted. Put shortly:
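GR-coupled readout: 100 nM GR, 1 mM GSH, 0.5 mM NADPH; NADPH fluorescence (ex 340/em 450 nm) read at t=0 and after 15 min RT. GPX4 200 nM, preincubated 30 min with compound; substrate 0.5 mM CHP.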

Assay [8] concerns the target Rap guanine nucleotide exchange factor 3 (Homo sapiens) (UniProt O95398). The assay can be described thus: Confirmatory qHTS for agonist of cAMP-regulated guanine nucleotide exchange factor 3 (EPAC1) (AID 1645881).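 Further: EPAC1 catalysed release of BODIPY-GDP from Rap1B seen as fluorescence loss; 100% = effect of cAMP agonist control; nearly all actives have a fitted effect of over 75% in size.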
The target in assay [9] is Rap guanine nucleotide exchange factor 4 (Homo sapiens) (UniProt Q8WZA2). Kind of assay: Confirmatory qHTS for agonist of cAMP-regulated guanine nucleotide exchange factor 4 (EPAC2) (AID 1645884).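 Further: nucleotide exchange releases bodipy-GDP from Rap1 and this lowers its fluorescence; on the % scale 0 is the no-effect control and ±100 the full control effect; nearly all actives have a fitted effect of over 65% in size.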
Assay [10] in a line: qHTS profiling for inhibitors of Plasmodium falciparum proliferation (AID 504749). Further: nearly all actives have a fitted effect of over 60% in size. Further: potency means the concentration at half of the fitted maximal effect.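 On activity, negative = inhibition: 0% = DMSO vehicle and full inhibition = artemisinin control.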 As to conditions: P. falciparum in erythrocytes, SYBR Green DNA, 72 h. Put shortly:
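Parasite proliferation within erythrocytes, 72 h exposure. Endpoint: SYBR Green I fluorescence after overnight lysis at room temperature. Controls: 0.29 uM artemisinin, DMSO.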

Assay [11] concerns the target Glutathione peroxidase 1 (Homo sapiens) (UniProt P07203). The assay can be described thus: Primary qHTS Assay for Inhibitors of Recombinant Selenoprotein Glutathione Peroxidase 1 (GPX1) (AID 1845191). Further: nearly all actives have a fitted effect of over 65% in size. The method, boiled down: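 Recombinant GPX1 (10 nM final) was preincubated with compound for 30 min at room temperature, then reacted with 1 mM GSH, 0.5 mM CHP, 0.5 mM NADPH and 100 nM glutathione reductase; NADPH fluorescence (340/450 nm) was read at 0 and 15 min.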

Assay [12] can be described thus: NCATS anti-infectives library activity on HEK293 viability as a counter-qHTS vs the C. elegans viability qHTS (AID 1745854).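 Further: HEK293 cells exposed to compounds for 24 hr before the viability read; on the % scale 0 is the no-effect control and ±100 the full control effect.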 The method, boiled down:
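Compounds were acoustically plated (several concentrations, 1:5, final up to 41.7 uM), then 1500 HEK293 cells added per well and incubated 24 hr at 37C, 5% CO2. CellTiter-Glo was added and luminescence read after 10 min.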

The target in assay [13] is Rap guanine nucleotide exchange factor 3 (Homo sapiens) (UniProt O95398). The assay can be described thus: Confirmatory qHTS for antagonist of cAMP-regulated guanine nucleotide exchange factor 3 (EPAC1) (AID 1645880).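 Further: plate controls were DMSO only for no effect and full effect of the ATA control for full effect; nearly all actives have a fitted effect of over 55% in size.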 Put shortly: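 Nucleotide exchange uses 100 nM EPAC1, 250 nM RAP1B-BODIPY-GDP and 50 uM GDP, with compounds in a concentration-titration series. After 5 min at room temperature, fluorescence (480 nm ex/540 nm em) is read every 5 min for 30 min. Data are normalized to control ATA and DMSO.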

Assay [14] has as its target Rap guanine nucleotide exchange factor 4 (Homo sapiens) (UniProt Q8WZA2). The assay can be described thus: Confirmatory qHTS for antagonist of cAMP-regulated guanine nucleotide exchange factor 4 (EPAC2) (AID 1645885). Further: potency means the concentration at half of the fitted maximal effect; nearly all actives have a fitted effect of over 25% in size.
In assay [15] the target is Luciferin 4-monooxygenase (Photinus pyralis) (UniProt P08659). Kind of assay: Primary firefly luciferase (FLuc) qHTS assay for identification of artifact compounds. (AID 1845220).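 Further: plate controls were DMSO vehicle for no effect and no enzyme for full effect; nearly all actives have a fitted effect of over 60% in size.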 Put shortly: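 qHTS, 15 min compound preincubation with substrate (10 uM luciferin, 10 uM ATP) at RT, then 10 nM FLuc; 5 min; luminescence; % inhibition vs no-enzyme/DMSO controls, 4-parameter Hill fit.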

The test system of assay [16] is Nanoluciferase (engineered Oplophorus gracilirostris luciferase). The assay can be described thus: Primary Nanoluciferase (NLuc) qHTS assay for identification of artifact compounds. (AID 1845222).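 Further: 0% = DMSO and -100% = no enzyme.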 Put shortly:
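Luminescence read-out of secreted NLuc in S16 cell conditioned medium (1:55); compounds tested with 15 min RT preincubation, then Nano-Glo substrate 1:100, 5 min. % inhibition vs no-enzyme and DMSO controls, 4-parameter Hill fit.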

[17] abbreviates: at 28.7 µM (top of the series), parasite line A.
Where [18] appears, read: at 28.7 µM (top of the series), parasite line B.

Inconclusive results are not listed. Active and inactive are the calls of the source. Unless noted, the call rests on the fitted dose curve; in most records, active means well fitted curve in the direction sought with a large enough effect; inconclusive means small, poorly fitted or top-dose-only effect, or another doubt; inactive means no such curve, though single readings can be large; an effect the other way counts as inactive or inconclusive.

Chain of Phospholipid hydroperoxide glutathione peroxidase GPX4 (Homo sapiens) (P36969 whole entry, looked up): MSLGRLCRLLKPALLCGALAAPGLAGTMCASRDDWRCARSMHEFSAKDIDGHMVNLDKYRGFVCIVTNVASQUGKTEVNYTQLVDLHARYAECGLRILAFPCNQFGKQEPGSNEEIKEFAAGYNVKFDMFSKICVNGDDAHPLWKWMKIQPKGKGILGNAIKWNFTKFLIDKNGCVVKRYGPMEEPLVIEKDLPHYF
Chain of Rap guanine nucleotide exchange factor 4 (Homo sapiens) (Q8WZA2 whole entry, looked up): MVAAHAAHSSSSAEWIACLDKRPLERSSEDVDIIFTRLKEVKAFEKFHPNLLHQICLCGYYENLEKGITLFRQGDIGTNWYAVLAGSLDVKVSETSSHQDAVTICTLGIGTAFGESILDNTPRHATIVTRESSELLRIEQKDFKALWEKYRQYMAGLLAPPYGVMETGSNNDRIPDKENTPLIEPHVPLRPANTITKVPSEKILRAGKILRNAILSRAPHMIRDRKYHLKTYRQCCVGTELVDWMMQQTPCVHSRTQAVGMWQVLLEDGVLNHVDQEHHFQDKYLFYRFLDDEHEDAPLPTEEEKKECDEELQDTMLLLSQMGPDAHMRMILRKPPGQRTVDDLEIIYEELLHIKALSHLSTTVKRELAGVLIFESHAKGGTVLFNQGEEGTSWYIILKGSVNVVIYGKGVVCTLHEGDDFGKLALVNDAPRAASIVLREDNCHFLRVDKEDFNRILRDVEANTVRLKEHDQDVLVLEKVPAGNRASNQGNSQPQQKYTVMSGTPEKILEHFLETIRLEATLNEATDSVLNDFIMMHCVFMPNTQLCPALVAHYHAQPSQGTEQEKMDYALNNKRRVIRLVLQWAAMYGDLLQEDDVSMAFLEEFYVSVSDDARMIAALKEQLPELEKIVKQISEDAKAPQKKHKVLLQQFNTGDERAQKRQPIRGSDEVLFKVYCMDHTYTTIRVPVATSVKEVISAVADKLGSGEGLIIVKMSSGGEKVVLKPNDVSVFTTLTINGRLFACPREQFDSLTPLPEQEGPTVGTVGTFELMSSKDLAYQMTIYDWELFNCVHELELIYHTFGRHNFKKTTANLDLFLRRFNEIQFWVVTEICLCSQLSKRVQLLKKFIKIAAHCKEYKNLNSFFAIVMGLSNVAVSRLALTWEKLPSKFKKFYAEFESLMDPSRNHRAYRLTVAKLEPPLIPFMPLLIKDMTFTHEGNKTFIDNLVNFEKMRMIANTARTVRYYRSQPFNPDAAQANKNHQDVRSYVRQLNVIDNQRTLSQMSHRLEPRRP
Chain of Metallo-beta-lactamase type 2 (Klebsiella pneumoniae) (C7C422 whole entry, looked up): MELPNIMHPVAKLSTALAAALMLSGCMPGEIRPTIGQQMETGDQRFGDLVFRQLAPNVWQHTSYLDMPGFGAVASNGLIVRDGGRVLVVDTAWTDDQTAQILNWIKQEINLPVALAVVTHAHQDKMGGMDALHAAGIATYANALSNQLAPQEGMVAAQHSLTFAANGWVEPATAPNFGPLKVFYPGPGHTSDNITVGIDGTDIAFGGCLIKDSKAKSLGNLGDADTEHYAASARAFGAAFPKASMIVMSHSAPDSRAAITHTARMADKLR
Chain of Rap guanine nucleotide exchange factor 3 (Homo sapiens) (O95398 whole entry, looked up): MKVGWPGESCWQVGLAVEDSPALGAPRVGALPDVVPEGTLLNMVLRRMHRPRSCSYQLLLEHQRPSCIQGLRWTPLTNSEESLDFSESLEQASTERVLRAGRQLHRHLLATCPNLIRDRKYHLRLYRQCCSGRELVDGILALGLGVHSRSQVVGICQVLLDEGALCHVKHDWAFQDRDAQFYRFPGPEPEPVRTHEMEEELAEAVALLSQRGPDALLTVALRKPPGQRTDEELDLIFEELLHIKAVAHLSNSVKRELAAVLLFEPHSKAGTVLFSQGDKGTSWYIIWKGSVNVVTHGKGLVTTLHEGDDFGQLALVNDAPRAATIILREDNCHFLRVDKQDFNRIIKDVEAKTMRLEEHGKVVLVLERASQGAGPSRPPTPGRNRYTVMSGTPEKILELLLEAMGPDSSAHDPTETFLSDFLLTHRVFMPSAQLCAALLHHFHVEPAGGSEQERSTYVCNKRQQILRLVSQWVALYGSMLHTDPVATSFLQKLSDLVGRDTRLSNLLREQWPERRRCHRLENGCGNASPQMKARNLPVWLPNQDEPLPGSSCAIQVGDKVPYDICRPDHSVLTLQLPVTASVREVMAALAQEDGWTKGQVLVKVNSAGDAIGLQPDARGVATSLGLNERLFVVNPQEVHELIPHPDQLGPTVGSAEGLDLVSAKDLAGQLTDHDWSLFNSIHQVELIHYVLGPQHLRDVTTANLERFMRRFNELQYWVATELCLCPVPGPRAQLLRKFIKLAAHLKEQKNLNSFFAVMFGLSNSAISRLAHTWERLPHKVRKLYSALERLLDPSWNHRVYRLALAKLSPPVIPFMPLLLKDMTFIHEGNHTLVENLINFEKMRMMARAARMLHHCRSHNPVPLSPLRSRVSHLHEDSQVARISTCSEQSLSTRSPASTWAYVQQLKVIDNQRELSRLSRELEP
Chain of Glutathione peroxidase 1 (Homo sapiens) (P07203 whole entry, looked up): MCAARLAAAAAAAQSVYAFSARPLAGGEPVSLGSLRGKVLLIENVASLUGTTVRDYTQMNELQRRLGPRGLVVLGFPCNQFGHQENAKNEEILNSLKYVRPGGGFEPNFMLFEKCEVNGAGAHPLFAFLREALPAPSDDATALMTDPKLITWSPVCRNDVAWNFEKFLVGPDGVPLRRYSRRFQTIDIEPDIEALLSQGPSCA
Chain of Phenylethanolamine N-methyltransferase (Homo sapiens) (P11086 whole entry, looked up): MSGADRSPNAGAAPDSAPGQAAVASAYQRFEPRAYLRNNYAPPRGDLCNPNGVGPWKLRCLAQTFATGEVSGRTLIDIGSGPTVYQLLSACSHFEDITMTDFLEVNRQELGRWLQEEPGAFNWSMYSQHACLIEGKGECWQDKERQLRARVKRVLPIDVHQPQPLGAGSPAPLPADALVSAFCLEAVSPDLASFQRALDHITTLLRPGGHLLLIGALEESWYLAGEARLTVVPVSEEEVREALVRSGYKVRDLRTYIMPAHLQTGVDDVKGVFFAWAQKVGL
Chain of Catechol O-methyltransferase (Homo sapiens) (P21964 whole entry, looked up): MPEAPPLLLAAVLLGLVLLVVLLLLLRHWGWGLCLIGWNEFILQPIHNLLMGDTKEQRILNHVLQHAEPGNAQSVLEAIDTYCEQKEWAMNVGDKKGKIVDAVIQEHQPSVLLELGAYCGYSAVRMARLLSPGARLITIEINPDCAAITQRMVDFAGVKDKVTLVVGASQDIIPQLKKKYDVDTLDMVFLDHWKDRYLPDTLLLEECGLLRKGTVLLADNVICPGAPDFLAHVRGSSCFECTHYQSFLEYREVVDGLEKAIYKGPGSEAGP
Chain of Nicotinamide N-methyltransferase (Homo sapiens) (P40261 whole entry, looked up): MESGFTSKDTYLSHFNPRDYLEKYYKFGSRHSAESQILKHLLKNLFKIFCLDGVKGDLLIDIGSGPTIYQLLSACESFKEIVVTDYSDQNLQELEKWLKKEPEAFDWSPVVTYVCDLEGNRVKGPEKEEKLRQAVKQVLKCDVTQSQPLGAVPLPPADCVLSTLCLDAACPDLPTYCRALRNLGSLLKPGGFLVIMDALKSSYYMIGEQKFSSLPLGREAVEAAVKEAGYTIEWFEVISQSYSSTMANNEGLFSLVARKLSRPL

As to `COc1cc(C(=O)OCCCN2CCCN(CCCOC(=O)c3cc(OC)c(OC)c(OC)c3)CC2)cc(OC)c1OC`, the Potency in [1] is 23.7 µM (active). The activity in assay [2] is -6.42%; in assay [4] it was -4.53%; in assay [5], 1.01%. Further, the activity change, negative = inhibition in [3] was 9.88%. In assay [6], the Potency result was “inactive”. The outcome in assay [7] was “inactive”.

Turning to `O=C1NCN(c2ccccc2)C12CCN(CCCC(c1ccc(F)cc1)c1ccc(F)cc1)CC2`, the Potency in assay [1] is 2.66 µM (active); in assay [10] (parasite line A), 3.16 µM (active); in assay [10] (parasite line B) it was 7.94 µM (active). Besides, the Potency entry in [8], in assay [9] and in assay [6] was “inactive” each time.

Regarding `CC(=O)OC(C)C[N+](C)(C)C` (configuration not stated), the Potency result in assay [1], in assay [6] and in assay [11] was “inactive” each time. Further, in assay [7], the outcome is “inactive”.

As for `C[C@H](CS)C(=O)N1CCC[C@H]1C(=O)O`, the Potency result in assay [1] and in assay [11] was “inactive” in each case. In [12], the outcome was “inactive”. Also, the results for the activity, negative = inhibition in assay [10] (setting [17]) and in assay [10] (setting [18]) were -25.9% (inactive) and 10.2% (inactive), respectively.

For `N[C@@H](COP(=O)(O)O)C(=O)O`, the Potency result in assay [1], in [6] and in assay [11] was “inactive” in each case. In addition, the outcome in assay [7] was “inactive”.

Consider `CCn1ccnc1CC1COc2ccccc2O1` (configuration not stated), for which the Potency result in assay [1], in assay [8], in [9], in assay [6] and in assay [11] was “inactive” each time. The outcome in assay [13] and in [7] was “inactive” each time. The Potency in assay [14] is 11.1 µM (active). Moreover, the activity, negative = inhibition in assay [10] (setting [17]) was 10.6% (inactive); in assay [10] (setting [18]), 1.07% (inactive).

For `COC(=O)[C@H]1[C@H]2C[C@@H]3c4[nH]c5cc(OC)ccc5c4CCN3C[C@H]2C[C@@H](OC(=O)c2cc(OC)c(OC)c(OC)c2)[C@@H]1OC`, the Potency result in assay [1], in [6] and in assay [11] was “inactive” in each case. Besides, the outcome in [7], in [15] and in assay [16] was “inactive” in each case. Moreover, the Potency in assay [10] (parasite line A) and in assay [10] (parasite line B) was 11.2 µM (active) in each case.

Take `CCN1CCC[C@H]1CNC(=O)c1c(O)c(Cl)cc(Cl)c1OC`: the Potency result in assay [1], in assay [6] and in assay [11] was “inactive” each time. The outcome in [7] was “inactive”. The activity, negative = inhibition was 0.765% (inactive) in [10] (setting [17]) and 14.7% (inactive) in assay [10] (setting [18]).

On to `CCN1CCc2nc(N)oc2CC1`, for which the Potency result in assay [1], in [6] and in [11] was “inactive” throughout. Also, in [7], the outcome was “inactive”. Moreover, the figures for the activity, negative = inhibition in assay [10] (setting [17]) and in assay [10] (setting [18]) were 1.51% (inactive) and 1.64% (inactive), respectively.

As for `CCCCNc1ccc(C(=O)OCCN(C)C)cc1`, the Potency result in [1], in [6] and in [11] was “inactive” throughout. In assay [10] (at 12.8 µM (top of the series), parasite line A), the activity, negative = inhibition is 20% (inactive).

As to `CN(C)C(=O)Oc1ccc[n+](C)c1`, the Potency entry in assay [1], in [6] and in assay [11] was “inactive” each time. For the same compound, the outcome in assay [7] was “inactive”. Also, the activity, negative = inhibition was 4.28% (inactive) in [10] (setting [17]) and 5.75% (inactive) in assay [10] (setting [18]).

Consider `O=C(CCNNC(=O)c1ccncc1)NCc1ccccc1`, for which the Potency result in [1], in assay [6] and in assay [11] was “inactive” throughout. Moreover, in assay [7], the outcome is “inactive”. The activity, negative = inhibition in assay [10] (setting [17]) was 13.9% (inactive); in assay [10] (setting [18]), 17% (inactive).

The values above are taken from PubChem BioAssay (NCATS).
